# Test results as given in PubChem BioAssay AID1259418 (Broad Institute, 2018).
# The whole screen tested about 3,400 compounds, of which about 840 (25%) were called active. Inconclusive results (about 11%) are left out. The list is a sample of the results. Potency and affinity values are given separately. Values without a mark were called inactive.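 Rule for the calls: active = fitted half-maximal concentration of signal decrease at or below twice the sample's top tested concentration; inconclusive = flat curve between -70 and -30 percent, or poor fit; inactive = flat within 30 percent, signal rise, or potency above limit.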
# Test: inhibitors of Toxoplasma growth in IFN-γ-primed HeLa – cell-based, ME49Luc, luciferase, 72 h, dose response (AID 1259418)
# Settings: T. gondii ME49Luc in IFN-y HeLa, active compounds read low, -100% = high-dose IFN-γ control wells; at 19.5 µM unless noted
row,Compound,max activity
1,COc1ccc(-c2nc(NCc3ccccc3Cl)c3ccccc3n2)cc1,7.56% [at 0.16 µM]
2,COc1ccccc1CNC(=O)CC1N=C2c3ccccc3N=C(SCC#N)N2C1=O (stereo not given),42.4% [at 10 µM]
3,COc1cc(OC)cc(-c2noc(-c3nnn(Cc4nc(-c5ccc(C)cc5)oc4C)c3C)n2)c1,10.5% [at 0.16 µM]
4,CC1CCCCN1C(=O)c1ccnn1-c1ccc2ccc(-c3ccccc3)cn12 (stereo not given),31.6%
5,Cc1ccc(NC(=O)N2CCN(Cc3nc(-c4ccccc4C)oc3C)CC2)cc1C,8.71% [at 0.68 µM]
6,COc1ccc(-c2nc(NCCCN3CCC(Cc4ccccc4)CC3)c3ccccc3n2)cc1,-19.1% [at 0.35 µM]
7,CCC(CN1CCOCC1)Nc1nc(-c2ccc(OC)cc2)nc2ccccc12 (stereo not given),27.4%
8,O=C(NCCc1c[nH]c2ccccc12)c1cc(-c2ccccn2)nc2ccccc12,15.3% [at 0.68 µM]
9,CCCc1ccc(S(=O)(=O)N2CCc3nc(-c4ccc(OCC)cc4)sc3C2)cc1,88.1%
10,Cc1ccc(CN2CC[C@H]3CO[C@@H](CNC(=O)C4CC4)[C@@H]3C2)cc1,18.5%
11,O=C1N(CC2CC2)CCC12CCCN(Cc1cncc(Cl)c1)CC2 (stereo not given),33.7%
12,COc1cccc(N(Cc2nc(-c3ccc(OC(C)C)cc3)oc2C)S(=O)(=O)c2ccccc2)c1,4.32% [at 10 µM]
13,COc1cccc(N(Cc2nc(-c3ccc(C)cc3)oc2C)S(=O)(=O)c2ccccc2)c1,-10.4% [at 10 µM]
14,COc1ccc(CNC(=O)CC2N=C3c4ccccc4N=C(SCc4cc(=O)n5ccccc5n4)N3C2=O)cc1 (stereo not given),19.7% [at 2.6 µM]
15,CCOC(=O)c1c(C)[nH]c(-c2ccccc2)c1-c1ccccc1,20.8% [at 10 µM]
16,CCc1ccc(NC(=O)Nc2ccc(-c3nc(-c4ccc(C)cc4)co3)cc2)cc1,11.2% [at 0.16 µM]
17,COc1ccc(CNC2=NCCNC23CCN(S(=O)(=O)c2cccs2)CC3)cc1,-8.27% [at 0.35 µM]
18,Cc1ccc(S(=O)(=O)N2CCC3(CC2)NCCN=C3NCc2ccc(F)cc2)c(C)c1,-23.4%
19,CCc1ccc(S(=O)(=O)N2CCC3(CC2)NCCN=C3NCc2cccc(OC)c2)cc1,-9.5% [at 0.68 µM]
20,Cc1ccc(S(=O)(=O)N2CCC3(CC2)NCCN=C3NCc2cccc(F)c2)c(C)c1,-19.4% [at 10 µM]
